Assay [1] in a line: viability loss in pontine glioma line – cell-based, SU-DIPG-XVII, MIPE5.0, CellTiter-Glo, qHTS, dose response (AID 1347060).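 For AC50: cells exposed to compound for 48 hours before viability readout.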 Conditions: CellTiter-Glo ATP luminescence.
Assay [2] is described as follows: viability loss in pontine glioma line – cell-based, JHH-DIPG-1, MIPE4.0, CellTiter-Glo, qHTS, dose response (AID 1347062; cut-off not given, nearly all actives have AC50 up to about 27 µM;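 for AC50: cells exposed to compound for two days before readout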). The following applies: JHH-DIPG-1 viability, CellTiter-Glo ATP luminescence. On the technique in general: Cellular ATP, detected with luciferase, serves as a proxy for viable cell number.
Assay [3] in a line: viability loss in pontine glioma line – cell-based, SU-DIPG-XIII, MIPE5.0, CellTiter-Glo, qHTS, dose response (AID 1347064; cut-off not given, nearly all actives have AC50 up to about 23 µM;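 for AC50: cells exposed to compound for 48 hours before the viability read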). Conditions: CellTiter-Glo ATP luminescence.
Assay [4] in a line: viability loss in pontine glioma line – cell-based, SU-DIPG-XXV, MIPE5.0, CellTiter-Glo, qHTS, dose response (AID 1347065).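 Note: cells exposed to compound for 48 hours before ATP readout.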 Conditions: CellTiter-Glo ATP luminescence.
Assay [5] is described as follows: growth inhibition of DIPG cells – cell-based, MIPE4.0 library, CellTiter-Glo luminescence, qHTS (AID 1347066; cut-off not given, nearly all actives have AC50 up to about 30 µM;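 note: cells exposed to compound for 48 hours before readout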). Conditions: SU-DIPG-VI viability, CellTiter-Glo ATP luminescence.
Assay [6] in a line: JHH-DIPG-1 glioma cell viability, MIPE5.0 library, CellTiter-Glo luminescence, qHTS (AID 1347067).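 Note: cells exposed to compound for 48 hours before readout.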 Conditions: JHH-DIPG-1 glioma viability, CellTiter-Glo ATP luminescence.
Assay [7] is described as follows: growth inhibition of DIPG cells – cell-based, MIPE5.0 library, qHTS (AID 1347068; cut-off not given, nearly all actives have IC50 up to about 30 µM;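 for IC50: cells exposed to compound for 48 hours before viability readout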). The following applies: SU-DIPG-XXV viability.
Assay [8] is described as follows: viability loss in pontine glioma line – cell-based, SU-DIPG-IV, MIPE4.0, CellTiter-Glo, qHTS, dose response (AID 1347063; cut-off not given, nearly all actives have AC50 up to about 30 µM;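 note: compound exposure lasted 48 hours before the viability readout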). The following applies: CellTiter-Glo ATP luminescence.
Assay [9] is described as follows: viability loss with induced miR-34 in A549 – imaging, A549 dox-inducible miR-34, nuclei and caspase counts, primary screen (AID 1347080;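 active = compounds whose cell count with miR-34 switched on is under 0.7 times the count with it off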). The following applies: A549 miR-34 inducible, Hoechst nuclei count, 48 h.
Assay [10] is described as follows: MELAS cybrid and Rieske KO viability enhancers – cell-based, MELAS cybrids, Rieske KO mouse fibroblasts, CellTiter-Glo, primary screen (AID 1508586;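 active = mean z-score across replicates of 1.96 or higher in either the MELAS or the Rieske mutant cell line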;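 note: z relative to plate mean and SD of compound and empty wells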). The following applies: low glucose.
Assay [11] is described as follows: growth inhibition, single agent or in combination, cell-based, chromothripsis tumors, cisplatin or BGB combos (AID 1671449; in the data active = inhibition above about 80%;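 note: cells exposed for 96 hours; 0% = vehicle DMSO and 100% = killing by high DMSO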). The following applies: LFS_MB_P medulloblastoma cells.
Assay [12] can be described thus: growth inhibition, single agent and combos, cell-based, chromothripsis tumors, cisplatin or BGB combos (AID 1671450; in the data active = inhibition above about 80%;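 note: cells exposed to compound for four days; 0% = vehicle DMSO and 100% = cell killing by high DMSO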). Conditions: HDN33 neuroblastoma cells, stronger effect = higher value.
Assay [13] in a line: growth inhibition, single agents and combos, ICB984, cell-based, cisplatin or BGB combos, synergistic combos for chromothripsis tumors (AID 1671451; call rule not given here;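 note: cells exposed for 96 hours before readout; 0% = vehicle DMSO and 100% = killing by high DMSO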). The following applies: ICB984 medulloblastoma cells, drug combinations, stronger effect = higher value.
The nature of assay [14]: growth inhibition, single agents and combos, HTB85, cell-based, BGB or cisplatin IC20 combos, synergistic combos for chromothripsis tumors (AID 1671453; in the data active = inhibition above about 80%;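 note: cells exposed for 96 hours before readout; 0% = vehicle DMSO and 100% = high DMSO killing control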). Conditions: HTB85 osteosarcoma cells, drug combinations, stronger effect = higher value.
The nature of assay [15]: growth inhibition, MDA-MB-436, cell-based, BGB or cisplatin combos, synergistic combos for chromothripsis tumors (AID 1671458; call rule not given here;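 note: cells exposed for 96 hours; 0% = vehicle DMSO and 100% = killing by high DMSO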). Conditions: MDA-MB-436 breast carcinoma growth inhibition, drug combinations, stronger effect = higher value.
Assay [16] is described as follows: BT084 cell growth, single and combined drugs, ICGC_MB145, cisplatin and BGB IC40 combos (AID 1671461; in the data active = inhibition above about 80%;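 note: cells exposed to drugs for 96 hours; 0% = vehicle DMSO and 100% = high DMSO full killing control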). Conditions: BT084 medulloblastoma cells, drug combinations, stronger effect = higher value.
A short description of assay [17]: RCMB18 cell growth, single agent and combined, cisplatin and BGB IC40 combos (AID 1671462; in the data active = inhibition above about 80%;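 note: cells exposed to compound for four days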). Conditions: RCMB18 medulloblastoma cells, stronger effect = higher value.
Assay [18] can be described thus: CRL1545 cell growth, single agent and combined, cisplatin and BGB IC20 combos (AID 1671464; in the data active = inhibition above about 80%;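 note: cells exposed to compound for 96 hours before readout; 0% = vehicle DMSO and 100% = high DMSO killing control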). Conditions: CRL1545 osteosarcoma cells, stronger effect = higher value.
The mark [19] stands for this setting: stronger effect = lower value, cell number ratio, induced over uninduced.
The mark [20] stands for this setting: measured here: relative caspase fold change +Dox/-Dox.
[21] abbreviates: measured here: total cells with miR-34 induction, stronger effect = lower value.
Setting [22] is: measured here: total cells without miR-34 induction.
Where [23] appears, read: MELAS cybrid survival, CellTiter-Glo 48 h, stronger effect = higher value.
Setting [24] is: Rieske KO mouse fibroblast survival, CellTiter-Glo 72 h.
Where [25] appears, read: measured here: with BGB IC20 combination, at 0.5 µM.
Where [26] appears, read: measured here: with cisplatin IC20 combination, at 0.5 µM.

“And” between values parts separate entries of the source, which are not always exact repeats. Identical values can stand only once. Results filed as inconclusive are left out. The source made the active and inactive calls. Unless noted, no cut-off is given here; in the data, nearly all actives have AC50 up to about 26 µM.

On to `O=S(=O)(O)c1ccc2cc(N=Nc3cc(S(=O)(=O)O)c4cccnc4c3O)ccc2c1`, for which the outcome in assay [1], in assay [2], in assay [3], in assay [4], in [5] and in assay [6] was inactive. The result in assay [7] was inactive.

In the case of `CC[C@]12C=CCN3CC[C@@]4(c5cc([C@@]6(C(=O)OC)C[C@H]7C[C@@H](C(C)(F)F)CN(Cc8c6[nH]c6ccccc86)C7)c(OC)cc5N(C)[C@H]4[C@@](O)(C(=O)OC)[C@@H]1OC(C)=O)[C@@H]32`, the AC50 in assay [1] was 0.0783 µM (active); in assay [2], 0.469 µM (active); in assay [3], 1.75 µM (active); in assay [4], 0.111 µM (active); in assay [5], 8.33 µM (active); in assay [6], 0.312 µM (active). In addition, the half-inhibitory concentration (IC50) in assay [7] is 0.35 µM (active).

With `COc1ccc(/C=C\c2cc(OC)c(OC)c(OC)c2)cc1NC(=O)[C@H](N)CO`, the AC50 in assay [1] is 0.0833 µM (active); in [2] it was 0.0209 µM (active); in assay [3], 0.59 µM (active); in assay [4], 0.148 µM (active); in assay [6] it was 0.235 µM (active). Further, the IC50 in assay [7] is 0.332 µM (active).

For the molecule `CC(C)c1cc(C(C)C)c(CC(=O)NS(=O)(=O)Oc2c(C(C)C)cccc2C(C)C)c(C(C)C)c1`, the half-maximal activity concentration (AC50) in assay [1] was 10.5 µM (active); in [8] it was 20.9 µM (active); in assay [3] it was 13.2 µM (active); in assay [4] it was 9.34 µM (active); in [5], 10.5 µM (active); in [6], 11.8 µM (active). In assay [7], the IC50 is 8.33 µM (active). Also, the fold change was 0.956 (inactive) in assay [9] (setting [19]) and 0.65 in [9] (setting [20]). Besides, the cell count in [9] (setting [21]) is 5000; in [9] (setting [22]), 5220. Besides, the z-score is -0.406 (inactive) in assay [10] (setting [23]) and 0.969 in assay [10] (setting [24]).

As to `CC1(C)CCC2=C(O1)c1ccccc1C(=O)C2=O`, the AC50 in [1] is 11.8 µM (active); in [8] it was 20.9 µM (active); in [3], 6.61 µM (active); in assay [4], 9.34 µM (active); in [5], 20.9 µM (active); in assay [6] it was 7.42 µM (active). Moreover, the concentration for half-maximal inhibition (IC50) in assay [7] was 23.5 µM (active). Also, the fold change is 1.06 (inactive) and 1.01 (inactive) in [9] (setting [19]); 0.218 and 1.14 and 0.258 in assay [9] (setting [20]). The cell count in [9] (setting [21]) was 1260 and 1140 and 1760; in [9] (setting [22]) it was 1190 and 1130 and 1740. Besides, the z-score was 1.23 (inactive) in assay [10] (setting [23]) and -4.3 in assay [10] (setting [24]). Further, the inhibition in assay [11] (at 0.5 µM, stronger effect = higher value) is -7.4% (inactive) and 16.4% (inactive); in assay [11] (measured here: combination with BGB IC20, at 0.005 µM), -31.4% and 0.116%; in [11] (measured here: combination with BGB IC40, at 0.005 µM), -87% and -10.2%; in assay [11] (measured here: combination with BGB IC40, at 0.05 µM), -28.3% and -0.424%; in [11] (measured here: combination with cisplatin, at 0.5 µM, stronger effect = higher value), 51.9% and 10.9%; in [11] (measured here: combination with cisplatin, at 5 µM, stronger effect = higher value) it was 111% and 116%. Besides, the inhibition was 99.6% and 99% in [12] (BGB combo, at 5 µM); -4.92% (inactive) and -3.55% (inactive) in assay [12] (at 0.5 µM); 99% and 99.1% in assay [12] (cisplatin combo, at 5 µM); -10.6% and -8.55% in assay [12] (setting [25]); 4.95% and -8.23% in assay [12] (setting [26]); 99.5% and 99.2% in assay [12] (single agent, at 5 µM). The inhibition in assay [13] (BGB IC20 combo, at 0.005 µM) was -11% and 11%; in assay [13] (BGB IC40 combo, at 0.005 µM), -16.5% and -32.8%; in assay [13] (BGB IC40 combo, at 0.05 µM), 91.3% and 98.3%; in [13] (at 0.5 µM), -22.3% (inactive) and -31.1% (inactive); in assay [13] (cisplatin combo, at 0.05 µM), 91.3% and 98.3%; in assay [13] (cisplatin combo, at 0.5 µM), -20.6% and -42.9%. The inhibition in assay [13] (cisplatin combo, at 5 µM) is -38.6% and -41.8%; in assay [13] (measured here: 5 uM single agent, at 5 µM), 2.52% and -3.56%; in [14] (at 0.5 µM), -5.23% (inactive) and 6.87% (inactive); in [14] (measured here: with BGB IC20, at 0.5 µM), 23.7% and 5.32%; in [14] (measured here: with BGB IC20, at 5 µM), 76.7% and 64.8%; in assay [14] (measured here: with cisplatin IC20, at 0.5 µM) it was -20.9% and 1.14%. Further, the inhibition in [14] (measured here: with cisplatin IC20, at 5 µM) was 61.5% and 60.9%; in assay [14] (single agent, at 5 µM), 70.5% and 62.3%; in assay [15] (at 0.5 µM), -2.8% (inactive) and -3.21% (inactive); in assay [15] (measured here: BGB combination, at 0.5 µM), 3.02% and -1.78%; in assay [15] (measured here: BGB combination, at 5 µM) it was 81.9% and 78.2%; in [15] (measured here: cisplatin combination, at 0.5 µM) it was -22.4% and -3.57%. Besides, the inhibition is 86.7% and 87.2% in assay [15] (measured here: cisplatin combination, at 5 µM); -12.5% (inactive) and -0.136% (inactive) in [16] (at 0.5 µM); -14.9% and 2.47% in assay [16] (cisplatin combination, at 0.5 µM); 78.1% and 100% in assay [16] (cisplatin combination, at 5 µM); -20.9% and -18.5% in [16] (measured here: BGB IC40 combination 0.05 uM, at 0.05 µM); 99.5% and 99.6% in assay [16] (single agent, at 5 µM). Besides, the inhibition in [17] (at 0.5 µM) is -1.45% (inactive) and 6.25% (inactive); in assay [17] (cisplatin combo, at 5 µM) it was 101%; in [17] (measured here: BGB IC40 combination, at 0.05 µM) it was -6.29% and -29%; in assay [17] (measured here: combination with cisplatin, at 0.5 µM) it was -0.361% and 36.6%; in [17] (single agent, at 5 µM) it was 98.1% and 99.3%; in [18] (at 0.5 µM), 36.2% (inactive) and 22.6% (inactive). Also, the inhibition in [18] (setting [25]) was 33.7% and 14.6%; in [18] (setting [26]) it was 36.4% and 26.5%; in assay [18] (single agent, at 0.05 µM), -59.2% and -23.1%; in assay [18] (single agent, at 5 µM) it was 98.9% and 98.3%.

As usually defined, the AC50 is the concentration at which the activity in the assay is half-maximal. Broadly, the IC50 is the concentration at which inhibition is half-maximal. As usually defined, the inhibition is the drop in the measured response relative to a control, in per cent.

The record behind these values is PubChem BioAssay.
